Measured values taken from PubChem BioAssay.
Calls of active or inactive are those of the source. Unless noted, the rule behind the calls is not given here.

Columns and labels:
[1] = HepG2 liver cancer cell viability effects, profiling panel, resazurin fluorescence, 24 h, PK04 Diversity Set (AID 1172); conditions: higher = more signal
[2] = basal S. cerevisiae growth modulation, no modifier, primary screen, OD600, strain BY4716, 24 h, basal condition (AID 1173); conditions: OD600, 24 h, higher = more signal, called active from +8 up or from −8 down
[3] = MM1S myeloma cell viability, profiling panel, resazurin fluorescence, basal, 24 h, PK04 Diversity Set (AID 1174); conditions: higher = more signal, called active from +8 up or from −8 down;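 note: MM1S multiple myeloma cell line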
[4] = target: Dihydroorotate dehydrogenase (quinone), mitochondrial (Plasmodium falciparum (isolate 3D7)) (UniProt Q08210); test: PfDHODH enzyme inhibitors, primary screen, biochemical, C-terminal His tag, absorbance 600 nm (AID 1175); conditions: DCIP absorbance 600 nm, higher = more signal, called active from +8 up or from −8 down;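 note: recombinant parasite enzyme with a five histidine tag at its C terminus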
Sequence of Dihydroorotate dehydrogenase (quinone), mitochondrial (Plasmodium falciparum (isolate 3D7)) (Q08210 whole entry, looked up): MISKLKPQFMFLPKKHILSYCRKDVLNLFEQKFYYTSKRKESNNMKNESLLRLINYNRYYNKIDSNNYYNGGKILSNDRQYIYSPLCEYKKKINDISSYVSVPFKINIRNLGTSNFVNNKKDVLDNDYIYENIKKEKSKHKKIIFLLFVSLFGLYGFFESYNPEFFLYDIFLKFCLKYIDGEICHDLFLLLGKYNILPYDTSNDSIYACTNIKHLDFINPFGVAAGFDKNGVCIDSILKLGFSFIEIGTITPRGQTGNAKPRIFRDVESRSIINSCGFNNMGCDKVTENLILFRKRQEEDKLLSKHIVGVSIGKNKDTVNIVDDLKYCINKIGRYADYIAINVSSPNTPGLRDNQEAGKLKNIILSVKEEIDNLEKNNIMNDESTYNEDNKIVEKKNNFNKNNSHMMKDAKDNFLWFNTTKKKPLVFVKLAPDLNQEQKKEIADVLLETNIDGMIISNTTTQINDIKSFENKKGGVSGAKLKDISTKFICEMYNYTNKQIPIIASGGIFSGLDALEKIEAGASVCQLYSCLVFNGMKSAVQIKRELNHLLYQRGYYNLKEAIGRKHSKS

[5] = P. aeruginosa biofilm formation inhibitors, primary screen, strain PAO1, LB-PBS medium, absorbance 600 nm (AID 1176); conditions: P. aeruginosa PAO1 growth/biofilm, A600, 12 h; higher = more signal
[6] = S. cerevisiae RM11-1a growth modifiers, primary screen, strain RM11-1a, OD600, basal, 24 h (AID 1177); conditions: OD600, 24 h, higher = more signal, called active from +8 up or from −8 down;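 note: cultures grown under basal conditions with no added stressor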
[7] = E. coli acrAB mutant growth effects, primary screen, E. coli filamentation inducers, strain DRC39, OD650, 24 h (AID 1178); conditions: higher = more signal, called active from +8 up or from −8 down;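 note: growth measured as culture turbidity by optical density at 650 nm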
[8] = E. coli acrAB mutant growth effects, primary screen, E. coli filamentation inducers, strain DRC39, OD650, 48 h (AID 1179);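 note: screen aims at cell division blockers that make cells filament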; conditions: E. coli DRC39 delta-acrAB growth, higher = more signal, called active from +8 up or from −8 down
[9] = RPMI8226 myeloma cell viability, profiling panel, resazurin fluorescence, basal, 24 h, PK04 Diversity Set (AID 1180); conditions: higher = more signal;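 note: RPMI8826 multiple myeloma cell line at 5000 cells per well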
[10] = target: E3 ubiquitin-protein ligase XIAP (Homo sapiens) (UniProt P98170); test: XIAP binders, primary screen, biophysical, small-molecule microarray, fluorescence 635 nm (AID 1181); conditions: small-molecule microarray binding, higher = more signal;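 note: score merges 667 nm emission and signal to noise over triplicate slides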
Sequence of E3 ubiquitin-protein ligase XIAP (Homo sapiens) (P98170 whole entry, looked up): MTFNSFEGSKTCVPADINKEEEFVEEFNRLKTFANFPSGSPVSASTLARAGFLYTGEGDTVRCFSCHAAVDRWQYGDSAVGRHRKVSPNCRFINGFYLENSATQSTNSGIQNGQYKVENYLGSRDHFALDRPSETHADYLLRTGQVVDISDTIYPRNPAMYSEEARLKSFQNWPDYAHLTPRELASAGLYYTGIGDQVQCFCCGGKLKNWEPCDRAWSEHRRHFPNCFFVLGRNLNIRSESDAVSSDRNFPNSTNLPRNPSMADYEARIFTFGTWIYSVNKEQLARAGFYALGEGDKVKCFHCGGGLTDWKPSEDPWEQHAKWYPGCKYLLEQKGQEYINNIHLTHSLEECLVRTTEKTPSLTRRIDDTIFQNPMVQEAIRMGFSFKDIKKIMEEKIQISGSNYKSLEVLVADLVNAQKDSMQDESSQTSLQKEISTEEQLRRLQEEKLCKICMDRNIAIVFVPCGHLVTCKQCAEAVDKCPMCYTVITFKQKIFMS

[11] = test system: XIP peptide (Xip251-270) binding; test: small-molecule binders of XIP peptide, primary screen, biochemical, small-molecule microarray, fluorescence 635/667 nm, 0.1 µg/mL protein (AID 1182); conditions: fluorescent protein binding, 635 nm, higher = more signal, called active from +8 up or from −8 down
[12] = test system: XIP peptide (Xip251-270); test: small-molecule binders of XIP peptide, primary screen, biochemical, small-molecule microarray, fluorescence 635/667 nm, 0.5 µg/mL protein (AID 1183); conditions: small-molecule microarray binding, fluorescence 635 nm; higher = more signal
[13] = Plasmodium falciparum growth inhibition, primary screen, strain 3D7, DAPI fluorescence, 100 nL (AID 1184);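 note: parasites grown inside human red blood cells in medium with human serum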; conditions: P. falciparum 3D7 growth, 3 d, higher = more signal
[14] = target: Homeobox protein Hox-A13 (Mus musculus) (UniProt Q62424); test: inhibitors of HoxA13-DNA binding, primary screen, biochemical, fluorescence polarization, labeled oligonucleotide (AID 1185); conditions: 15 min, higher = more signal, called active from +8 up or from −8 down
Sequence of Homeobox protein Hox-A13 (Mus musculus) (Q62424 whole entry, looked up): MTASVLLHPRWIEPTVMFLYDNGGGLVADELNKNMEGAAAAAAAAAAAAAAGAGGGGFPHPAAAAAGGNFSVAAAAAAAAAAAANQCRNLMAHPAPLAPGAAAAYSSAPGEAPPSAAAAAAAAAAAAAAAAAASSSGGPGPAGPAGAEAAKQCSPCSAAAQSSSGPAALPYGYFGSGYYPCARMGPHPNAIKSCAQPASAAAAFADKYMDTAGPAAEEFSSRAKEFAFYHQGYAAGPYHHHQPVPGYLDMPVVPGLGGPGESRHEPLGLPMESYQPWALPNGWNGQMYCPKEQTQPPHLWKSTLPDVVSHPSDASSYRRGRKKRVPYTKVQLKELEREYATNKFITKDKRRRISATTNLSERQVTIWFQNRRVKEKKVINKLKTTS

[15] = inhibitors of hydroxyurea-induced Chk1 phosphorylation, primary screen, imaging, HeLa, phospho-Chk1 antibody, percent positive cells (AID 1186); conditions: hydroxyurea-induced phospho-Chk1 immunofluorescence imaging, higher = more signal
[16] = inhibitors of hydroxyurea-induced Chk1 phosphorylation, primary screen, imaging, HeLa, phospho-Chk1 nuclear intensity (AID 1187); conditions: hydroxyurea-induced phospho-Chk1 immunofluorescence imaging, higher = more signal

Structure (SMILES)	z-score [1]	z-score [2]	z-score [3]	composite z-score [4]	z-score [5]	z-score [6]	z-score [7]	z-score [8]	z-score [9]	composite z-score [10]	composite z-score [11]	composite z-score [12]	z-score [13]	z-score [14]	z-score [15]	z-score [16]
CC1CC/C=C\[C@H]2OC34C=CCN(c5ccc(Cl)cc5)C(=O)[C@H]3N(CCCCCCO)C(=O)[C@]4(C)C2C(=O)O1 (some centres not stated)	0.25	-0.257 (inactive)	0.722 (inactive)	-1.1 (inactive)	-0.801 (inactive)	0.268 (inactive)	0.251 (inactive)	0.732 (inactive)	0.485	1.65	0.675 (inactive)	0.265	0.955	-5.35 (inactive)	-0.517 (inactive)	-0.187 (inactive)
COC(=O)[C@@]1(Cc2ccc(F)cc2)[C@H]2c3cc(C(=O)N4CCCC4)n(Cc4ccccn4)c3C[C@H]2CN1C(=O)c1ccccc1	-1.52	1.32 (inactive)	-2.15 (inactive)	0.29 (inactive)	1.03 (inactive)	0.938 (inactive)	-0.81 (inactive)	-0.962 (inactive)	-2.45	0.0945	0.224 (inactive)	0.769	-1.68	-4.98 (inactive)	0.0348 (inactive)	-0.0643 (inactive)
O=C1O[C@@H](c2ccccc2)[C@@H](c2ccccc2)N2[C@@H](c3ccc(OCCO)cc3)[C@]3(C(=O)Nc4ccc(C#CC5(O)CCCCCC5)cc43)[C@@H](C(=O)Nc3nc4ccccc4s3)[C@H]12	-0.369	1.28 (inactive)	-0.0769 (inactive)	-0.263 (inactive)	2.29 (inactive)	2.45 (inactive)	-0.27 (inactive)	0.261 (inactive)	0.519	0.147	0.813 (inactive)	0.667	-1.59	1.03 (inactive)	0.234 (inactive)	0.42 (inactive)
COc1ccc(NN2C(C(O)c3ccc(I)cc3)C=CC3C(=O)N(C4CCCCC4)C(=O)C32)cc1 (configuration not stated)	1.59	0.0997 (inactive)	0.28 (inactive)	0.526 (inactive)	0.726 (inactive)	0.475 (inactive)	-0.558 (inactive)	0.725 (inactive)	-0.313	0.144	1.63 (inactive)	0.618	-0.684	-3.31 (inactive)	0.0831 (inactive)	-0.481 (inactive)
N#Cc1ccc(NN2C(C(O)C3CC=CCC3)C=CC3C(=O)N(c4ccccc4)C(=O)C32)cc1 (configuration not stated)	-1.3	0.0837 (inactive)	-0.609 (inactive)	0.0758 (inactive)	1.36 (inactive)	0.601 (inactive)	0.0108 (inactive)	0.123 (inactive)	-0.382	-0.0848	0.0603 (inactive)	0.678	0.134	-2.69 (inactive)	0.123 (inactive)	0.22 (inactive)
CCOC(=O)C1=CCC(c2cc3ccccc3[nH]2)N(CCN2CC(C(=O)OCC)=CCC2c2cc3ccccc3[nH]2)C1 (configuration not stated)	-0.474	0.897 (inactive)	-1.98 (inactive)	0.268 (inactive)	0.878 (inactive)	0.614 (inactive)	0.852 (inactive)	-0.732 (inactive)	-0.458	1.16	0.401 (inactive)	0.737	-1.51	-3.81 (inactive)	-0.852 (inactive)	-0.497 (inactive)
CN(C)C(=O)[C@@]1(Cc2ccccc2CN=[N+]=[N-])COC(c2ccc(OCCCO)cc2)=N1	1.01	-4.86 (inactive)	-1.19 (inactive)	-0.311 (inactive)	-0.732 (inactive)	3.73 (inactive)	1.04 (inactive)	1.58 (inactive)	0.196	0.153	0.182 (inactive)	0.62	-2.08	-5.02 (inactive)	-0.439 (inactive)	-0.521 (inactive)
CCCc1cc2c(n1CCc1ccc(Cl)cc1)C(C)C1CN(C(=O)c3ccccc3)C(C)(C(=O)OC)C21 (configuration not stated)	-1.19	0.736 (inactive)	-2.85 (inactive)	-0.823 (inactive)	0.659 (inactive)	1.09 (inactive)	-1.34 (inactive)	-1.33 (inactive)	-1.98	0.527	-0.573 (inactive)	0.201	-1.18	-5.05 (inactive)	0.853 (inactive)	0.692 (inactive)
C=C(CCCC)/C(=C/C[C@H](OC(=O)c1ccncc1)c1cccc(OCCO)c1)c1cnc2ccccc2c1	-0.0769	0.527 (inactive)	-0.737 (inactive)	-2.67 (inactive)	0.236 (inactive)	-0.364 (inactive)	-0.566 (inactive)	-0.635 (inactive)	-0.82	0.291	0.867 (inactive)	0.654	-2.97	-3.75 (inactive)	0.218 (inactive)	0.367 (inactive)
CC(C)C[C@@H]1NC(=O)[C@@H]2C[C@H](C(=O)NCCCCCCNC(=O)CS)[C@H](c3cccc(OCCO)c3)N2C1=O	-0.889	1.05 (inactive)	-1.1 (inactive)	0.283 (inactive)	0.863 (inactive)	1.11 (inactive)	-0.379 (inactive)	-0.881 (inactive)	-0.458	-0.122	1.63 (inactive)	0.839	-0.0654	-3.13 (inactive)	-0.517 (inactive)	-0.358 (inactive)
COc1ccc(C(=O)Nc2cccc(CN3C(=O)[C@]4(O[C@H](CC(=O)N5Cc6ccccc6C[C@H]5CO)[C@@H]([Si](C)(C)c5ccc(OC)cc5)[C@@H]4C)c4ccccc43)c2)cc1	0.256	1.49 (inactive)	-1.38 (inactive)	-3.9 (inactive)	0.425 (inactive)	2.82 (inactive)	0.0049 (inactive)	0.0565 (inactive)	-0.891	0.187	-0.335 (inactive)	0.697	-2.94	-2.35 (inactive)	1.01 (inactive)	0.835 (inactive)
O=C1C2C=CC(C(O)C3CCCCC3)N(n3cnnc3)C2C(=O)N1Cc1ccccc1 (configuration not stated)	-0.308	0.161 (inactive)	-0.196 (inactive)	-0.016 (inactive)	0.561 (inactive)	-0.618 (inactive)	0.386 (inactive)	1.01 (inactive)	-0.513	-0.0535	0.534 (inactive)	-0.0061	-0.902	-1.8 (inactive)	0.359 (inactive)	-0.394 (inactive)
CC(C)(C)N1CC=CC23O[C@@H]4/C=C\CCCOC(=O)C4[C@H]2C(=O)N(CCCO)[C@@H]3C1=O (some centres not stated)	0.0873	0.111 (inactive)	0.0928 (inactive)	-2.08 (inactive)	-0.236 (inactive)	-1.06 (inactive)	0.0362 (inactive)	-0.205 (inactive)	-0.0182	-0.0626	-0.12 (inactive)	-0.774	0.426	-5.57 (inactive)	-0.0351 (inactive)	0.0939 (inactive)
C[N+](C)(C)CCCC[C@@H]1NC(=O)[C@H]2C[C@@H](C(=O)NCCCCCNC(=O)CS)[C@@H](c3cccc(OCCO)c3)N2C1=O	-0.226	-0.307 (inactive)	0.703 (inactive)	-0.867 (inactive)	0.298 (inactive)	-1.13 (inactive)	-0.133 (inactive)	-0.779 (inactive)	0.401	-0.102	0.649 (inactive)	-0.203	-0.222	-2.8 (inactive)	0.0911 (inactive)	0.164 (inactive)
CC(C)=C1C(=O)C(c2ccccc2)=C2CN3C(=O)N(CCc4ccccc4)C(=O)[C@]3(C)[C@H]21	-0.823	-0.0416 (inactive)	-1.56 (inactive)	-0.757 (inactive)	-0.0424 (inactive)	0.119 (inactive)	-0.575 (inactive)	-0.456 (inactive)	-1.52	0.387	0.254 (inactive)	0.295	0.127	-3.12 (inactive)	-0.0061 (inactive)	0.467 (inactive)
C=C(CCCC)/C(=C/C[C@H](OC(C)=O)c1cccc(OCCO)c1)c1cnc2ccccc2c1	0.209	1.13 (inactive)	-0.117 (inactive)	-3.15 (inactive)	-0.693 (inactive)	1.75 (inactive)	0.5 (inactive)	0.211 (inactive)	0.814	-0.0448	-0.0697 (inactive)	0.0014	-2.57	-4.01 (inactive)	-0.549 (inactive)	-0.761 (inactive)
COCCOC(=O)N1C(=O)[C@@]2(c3cc(C#CCC(C(=O)OC)C(=O)OC)ccc31)[C@H](C(N)=O)[C@H]1C(=O)O[C@H](c3ccccc3)[C@H](c3ccccc3)N1[C@@H]2c1ccc(O)cc1	-0.0776	2.28 (inactive)	-2.92 (inactive)	-0.667 (inactive)	6.87 (inactive)	3.96 (inactive)	0.714 (inactive)	0.537 (inactive)	-4.48	0.0727	0.896 (inactive)	0.77	-2.1	0.218 (inactive)	-0.0553 (inactive)	0.0543 (inactive)
